Measured values reported in PubChem BioAssay AID1159580 (chemical genetic matrix, 2015).
“And” between values parts separate entries of the source, which are not always exact repeats. Equal values may be shown once. Among all 5,500 compounds or so, about 2,000 (36%) were called active. Another 18% or so got no clear call; they are omitted. No stated cut-off is given here; in the data, active means normalized growth mostly below about 0.91 (no sharp cut-off); inconclusive means no clear call, values can overlap the other calls; inactive means mostly above about 0.92. The list shows a part of the results.

Assay: chemical genetic growth profiling, strain panel (AID 1159580);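 further: tested at 20 µM; growth read once vehicle control cultures reached saturation at 30 °C; 1 = growth at the plate median or of vehicle wells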
Details: S. cerevisiae deletion strains, growth OD

Measured: normalized growth

COc1ccc(-c2cc(=O)c3cc(OC)ccc3o2)cc1
inactive: locus YAL013W, strain DEP1, stronger effect = lower value 0.982 | locus YAL021C, strain ccr4, stronger effect = lower value 0.964 | locus YAL026C, strain drs2, stronger effect = lower value 0.922 | locus YBL061C, strain skt5, stronger effect = lower value 0.937 | locus YBR021W, strain FUR4, stronger effect = lower value 0.908 | locus YBR023C, strain chs3, stronger effect = lower value 0.916 | locus YBR171W, strain sec66, stronger effect = lower value 0.95 | locus YBR229C, strain ROT2, stronger effect = lower value 0.999 | locus YBR231C, strain swc5, stronger effect = lower value 0.939 | locus YBR279W, strain paf1, stronger effect = lower value 0.944 | locus YCL016C, strain dcc1, stronger effect = lower value 0.944 | locus YCL029C, strain bik1, stronger effect = lower value 0.987 | locus YCL061C, strain MRC1, stronger effect = lower value 0.96 | locus YCL069W, strain vba3, stronger effect = lower value 0.945 | locus YCR088W, strain abp1, stronger effect = lower value 0.94 | locus YDL005C, strain med2, stronger effect = lower value 0.949 | locus YDL035C, strain GPR1, stronger effect = lower value 0.977 | locus YDL040C, strain nat1, stronger effect = lower value 0.95 | locus YDL074C, strain BRE1, stronger effect = lower value 0.918 | locus YDL101C, strain DUN1, stronger effect = lower value 0.983 | locus YDL134C, strain PPH21, stronger effect = lower value 1.04 | locus YDL185W, strain tfp1, stronger effect = lower value 0.946 | locus YDL192W, strain arf1, stronger effect = lower value 0.978 | locus YDR001C, strain nth1, stronger effect = lower value 0.942 | locus YDR069C, strain doa4, stronger effect = lower value 0.948 | locus YDR101C, strain arx1, stronger effect = lower value 0.946 | locus YDR137W, strain rgp1, stronger effect = lower value 0.883 | locus YDR150W, strain NUM1, stronger effect = lower value 0.983 | locus YDR159W, strain sac3, stronger effect = lower value 0.925 | locus YDR162C, strain NBP2, stronger effect = lower value 1.01 | locus YDR195W, strain ref2 1.04 | locus YDR297W, strain sur2, stronger effect = lower value 0.955 | locus YDR318W, strain mcm21, stronger effect = lower value 1.02 | locus YDR334W, strain swr1, stronger effect = lower value 0.931 | locus YDR335W, strain msn5, stronger effect = lower value 0.962 | locus YDR388W, stronger effect = lower value 1 | locus YDR502C, strain sam2, stronger effect = lower value 0.968 | locus YEL003W, strain gim4, stronger effect = lower value 0.956 | locus YEL061C, strain CIN8 (second series), stronger effect = lower value 0.93 | locus YEL061C, strain CIN8, stronger effect = lower value 1.01 | locus YER015W, strain faa2, stronger effect = lower value 0.969 | locus YER016W, strain bim1, stronger effect = lower value 0.954 | locus YER110C, stronger effect = lower value 0.974 | locus YER111C, strain swi4, stronger effect = lower value 0.943 | locus YER155C, strain BEM2, stronger effect = lower value 0.985 | locus YER167W, strain BCK2, stronger effect = lower value 0.997 | locus YFR010W, strain ubp6, stronger effect = lower value 0.906 | locus YGL078C, strain dbp3, stronger effect = lower value 0.995 | locus YGL086W, strain mad1, stronger effect = lower value 0.938 | locus YGL167C, strain pmr1, stronger effect = lower value 0.924 | locus YGL173C, strain kem1, stronger effect = lower value 0.947 | locus YGL227W, strain vid30, stronger effect = lower value 0.947 | locus YGL240W, strain doc1, stronger effect = lower value 0.892 | locus YGL248W, strain PDE1, stronger effect = lower value 1.01 | locus YGR078C, strain PAC10, stronger effect = lower value 0.988 | locus YGR135W, strain pre9, stronger effect = lower value 1.01 | locus YGR229C, strain SMI1, stronger effect = lower value 0.961 | locus YGR252W, strain gcn5, stronger effect = lower value 1.04 | locus YHR013C, strain ard1, stronger effect = lower value 0.972 | locus YHR027C, strain rpn1, stronger effect = lower value 0.949 | locus YHR030C, strain SLT2, stronger effect = lower value 0.998 and 0.956 | locus YHR079C, strain IRE1 (second series), stronger effect = lower value 0.997 | locus YHR079C, strain IRE1, stronger effect = lower value 0.928 | locus YHR094C, strain hxt1, stronger effect = lower value 1.01 | locus YHR129C, strain ARP1, stronger effect = lower value 0.985 | locus YHR200W, strain rpn10, stronger effect = lower value 0.985 | locus YIL066C, strain RNR3, stronger effect = lower value 0.999 | locus YIL073C, strain SPO22, stronger effect = lower value 0.973 | locus YIL125W, strain kgd1, stronger effect = lower value 0.99 | locus YIR030C, strain dcg1, stronger effect = lower value 1.01 | locus YJL092W, strain hpr5, stronger effect = lower value 0.948 | locus YJL095W, strain BCK1 (second series), stronger effect = lower value 0.95 | locus YJL095W, strain BCK1, stronger effect = lower value 0.96 and 0.964 | locus YJL115W, strain asf1, stronger effect = lower value 0.936 | locus YJL129C, strain trk1, stronger effect = lower value 0.937 | locus YJL134W, strain LCB3, stronger effect = lower value 0.996 | locus YJL154C, strain vps35, stronger effect = lower value 0.942 | locus YJL166W, strain qcr8, stronger effect = lower value 0.913 | locus YJL168C, strain set2, stronger effect = lower value 1 | locus YJL187C, strain SWE1 (second series), stronger effect = lower value 0.972 | locus YJL187C, strain SWE1, stronger effect = lower value 0.948 | locus YJR043C, strain POL32, stronger effect = lower value 0.966 | locus YJR066W, strain TOR1, stronger effect = lower value 0.893 | locus YKL009W, strain mrt4, stronger effect = lower value 0.925 | locus YKL068W, stronger effect = lower value 1 | locus YKL085W, strain MDH1 (second series), stronger effect = lower value 0.997 | locus YKL085W, strain MDH1, stronger effect = lower value 0.997 | locus YKL160W, strain elf1, stronger effect = lower value 0.939 | locus YKL190W, strain CNB1, stronger effect = lower value 1 | locus YKR001C, strain vps1, stronger effect = lower value 0.93 | locus YKR026C, strain gcn3, stronger effect = lower value 0.942 | locus YKR091W, strain srl3, stronger effect = lower value 0.96 | locus YLL001W, strain dnm1, stronger effect = lower value 0.931 | locus YLL041C, strain sdh2, stronger effect = lower value 0.96 | locus YLR027C, strain aat2, stronger effect = lower value 0.925 | locus YLR039C, strain RIC1, stronger effect = lower value 1.01 | locus YLR058C, strain SHM2, stronger effect = lower value 0.99 | locus YLR102C, strain apc9, stronger effect = lower value 0.975 | locus YLR113W, strain HOG1, stronger effect = lower value 0.981 | locus YLR221C, strain rsa3, stronger effect = lower value 0.947 | locus YLR258W, strain gsy2, stronger effect = lower value 0.934 | locus YLR262C, strain YPT6 (second series), stronger effect = lower value 0.902 | locus YLR262C, strain YPT6, stronger effect = lower value 1.06 | locus YLR268W, strain sec22, stronger effect = lower value 0.965 | locus YLR330W, strain CHS5, stronger effect = lower value 0.925 | locus YLR342W, strain FKS1 (second series), stronger effect = lower value 0.975 | locus YLR342W, strain FKS1, stronger effect = lower value 0.94 | locus YLR357W, strain rsc2, stronger effect = lower value 0.88 | locus YLR370C, strain arc18, stronger effect = lower value 0.941 | locus YLR371W, strain rom2, stronger effect = lower value 0.965 | locus YLR384C, strain iki3, stronger effect = lower value 0.944 | locus YLR418C, strain cdc73, stronger effect = lower value 0.943 | locus YML016C, strain PPZ1, stronger effect = lower value 0.991 | locus YML032C, strain rad52, stronger effect = lower value 0.997 | locus YML120C, strain ndi1, stronger effect = lower value 0.946 | locus YML124C, strain tub3, stronger effect = lower value 1.01 | locus YMR058W, strain fet3, stronger effect = lower value 0.928 | locus YMR078C, strain ctf18, stronger effect = lower value 0.982 | locus YMR125W, strain sto1, stronger effect = lower value 0.927 | locus YMR129W, stronger effect = lower value 0.949 | locus YMR205C, strain PFK2, stronger effect = lower value 0.898 | locus YMR223W, strain ubp8, stronger effect = lower value 1.02 | locus YMR231W, strain pep5, stronger effect = lower value 0.974 | locus YMR307W, strain GAS1, stronger effect = lower value 1.06 | locus YNL067W, strain RPL9B, stronger effect = lower value 0.99 | locus YNL183C, strain NPR1, stronger effect = lower value 0.885 | locus YNL209W, strain ssb2, stronger effect = lower value 0.956 | locus YNL233W, strain BNI4, stronger effect = lower value 0.914 | locus YNL248C, strain rpa49, stronger effect = lower value 0.95 | locus YNL250W, strain rad50, stronger effect = lower value 0.957 | locus YNL271C, strain bni1, stronger effect = lower value 1.02 | locus YNL298W, strain CLA4, stronger effect = lower value 0.995 | locus YNL307C, strain MCK1, stronger effect = lower value 0.987 | locus YNL322C, strain KRE1 (second series), stronger effect = lower value 0.948 | locus YNL322C, strain KRE1, stronger effect = lower value 1 | locus YNR049C, strain mso1, stronger effect = lower value 0.937 | locus YNR052C, strain pop2, stronger effect = lower value 1.02 | locus YOL012C, strain htz1 1.07 | locus YOL147C, strain pex11, stronger effect = lower value 0.997 | locus YOR001W, strain rrp6, stronger effect = lower value 0.95 | locus YOR061W, strain CKA2, stronger effect = lower value 1.01 | locus YOR069W, strain VPS5, stronger effect = lower value 0.99 | locus YOR070C, strain gyp1, stronger effect = lower value 0.941 | locus YOR080W, strain dia2, stronger effect = lower value 0.961 | locus YOR083W, strain WHI5, stronger effect = lower value 0.954 | locus YOR106W, strain vam3, stronger effect = lower value 0.905 | locus YOR136W, strain idh2, stronger effect = lower value 0.988 | locus YOR144C, strain elg1, stronger effect = lower value 0.997 | locus YOR184W, strain ser1, stronger effect = lower value 0.979 | locus YOR231W, strain MKK1, stronger effect = lower value 0.952 | locus YOR265W, strain rbl2, stronger effect = lower value 0.949 | locus YOR316C, strain cot1, stronger effect = lower value 0.996 | locus YPL051W, strain arl3, stronger effect = lower value 0.945 | locus YPL055C, strain LGE1, stronger effect = lower value 0.934 | locus YPL078C, strain atp4, stronger effect = lower value 0.922 | locus YPL106C, strain sse1, stronger effect = lower value 0.873 | locus YPL240C, strain hsp82, stronger effect = lower value 0.972 | locus YPL241C, strain CIN2, stronger effect = lower value 0.997 | locus YPL256C, strain CLN2, stronger effect = lower value 0.962 | locus YPR119W, strain clb2, stronger effect = lower value 1 | locus YPR141C, strain kar3, stronger effect = lower value 1.02 | locus YPR163C, strain tif3, stronger effect = lower value 1 | locus YPR167C, strain met16, stronger effect = lower value 1.02 | strain wtn01, stronger effect = lower value 0.944
active: locus YAL030W, strain snc1, stronger effect = lower value 0.928 | locus YBR009C, strain hhf1, stronger effect = lower value 0.902 | locus YCL011C, strain gbp2, stronger effect = lower value 0.887 | locus YDR392W, strain spt3, stronger effect = lower value 0.571 | locus YEL037C, strain rad23, stronger effect = lower value 0.921 | locus YER155C, strain BEM2 (second series), stronger effect = lower value 0.771 | locus YGL253W, strain hxk2, stronger effect = lower value 0.894 | locus YHR142W, strain chs7, stronger effect = lower value 0.84 | locus YJL164C, strain tpk1, stronger effect = lower value 0.912 | locus YLL026W, stronger effect = lower value 0.926 | locus YLR320W, strain mms22, stronger effect = lower value 0.869 | locus YNL071W, strain lat1, stronger effect = lower value 0.831 | locus YOR270C, strain vph1, stronger effect = lower value 0.676 | locus YOR290C, strain snf2, stronger effect = lower value 0.849
